This note sets out measurements from PubChem BioAssay (NCI).

Structures are written as SMILES. Compounds without any hit were thinned out: in the full panel of roughly 83,000, 20% have a hit.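 A percent growth of 40 corresponds to 60% growth inhibition; 0 means no net growth; -100 means all cells died. Active threshold: below 10.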 Active and inactive are the calls of the source.

The first experiment relates to UACC-62 melanoma. Briefly: NCI-60 one-dose screen, 48 h (100 = growth as untreated, 0 = no growth, -100 = all killed). Conditions: 10 µM unless noted.
Turning to `CN1CCN(CCCOc2cccc3nc(Nc4ccc(Cl)c(C(F)(F)F)c4)ccc23)CC1`, the growth is -29% (active).
On the same count and under the same terms, then `C#Cc1cccc(Nc2ncnc3cc(OC)c(OCCCCCCC(=O)NO)cc23)c1`, with -78.3% (active).
Take `Cc1ccc(-n2nc(C(C)(C)C)cc2NC(=O)NCc2cc(F)ccc2Oc2ccc3c(cnn3CCO)c2)cc1`: the growth was 7.75% (active).
Still for that read-out and setting: the result for `Cn1ccnc1C(=O)/C=C/c1ccc(CC(=O)Nc2ccc(Br)cc2)cc1` reads 33% (inactive); that for `Cc1[nH]n(C(N)=S)c(=O)c1N=Nc1ccc(S(=O)(=O)Nc2ccncn2)cc1`, 101% (inactive).
For `Cc1[nH]c(/C=C2\C(=O)Nc3ccc(F)cc32)c(C)c1C(=O)NC[C@H](O)CN1CCOCC1`, the growth was 29.9% (inactive).
Same read-out and setting: then `Cn1ncc(Cl)c1-c1cc(C(=O)N[C@H](CN)Cc2cccc(F)c2)sc1Cl`, with -19.5% (active); and `Cn1cc(-c2ncnc3ccc(-c4cnc(Cl)c(NS(C)(=O)=O)c4)cc23)c2ccccc21`, with -18.8% (active); and `O=[N+]([O-])c1cc(Br)cc2c1[nH]c1ccc(Br)cc12`, with 67.7% (inactive).
On the same count and under the same terms, then `COc1ccc2c(OCc3nnc4ccc(-c5ccccc5)nn34)ccnc2c1`, with 108% [2.5 µM] (inactive); and `CC(=O)O[C@]1(C)C[C@H](O)[C@]2(O)C=CO[C@H](O[C@@H]3O[C@H](CO)[C@@H](O)[C@H](O)[C@H]3O)[C@@H]21`, with 100% (inactive); and `COc1cc2cc(NCc3ccc(F)cc3)nc(C)c2cc1OC`, with 27.8% (inactive).
Same read-out and setting: then `O=C(Nc1nc2cccc(-c3ccc(CN4CCS(=O)(=O)CC4)cc3)n2n1)C1CC1`, with 87.6% (inactive); and `N#Cc1c(-c2ccc(Cl)cc2)csc1NC(=O)Nc1cccc(C(F)(F)F)c1`, with 12.5% (inactive); and `O=C(c1ccc(/C=C/c2n[nH]c3ccccc23)cc1)N1CCNCC1`, with 48.7% (inactive).
Consider `Cc1cnc(Nc2ccc(OCCN3CCCC3)cc2)nc1Nc1cccc(S(=O)(=O)NC(C)(C)C)c1`, for which the growth was -23.1% (active).
The same measure, in the same setting: then `CO[C@H]1C[C@@H]2CC[C@@H](C)[C@@](O)(O2)C(=O)C(=O)N2CCCC[C@H]2C(=O)O[C@H]([C@H](C)C[C@@H]2CC[C@@H](OCCO)[C@H](OC)C2)CC(=O)[C@H](C)/C=C(\C)[C@@H](O)[C@H](OC)C(=O)[C@H](C)C[C@H](C)\C=C/C=C/C=C/1C`, with 40.8% (inactive); and `COc1cc(F)c(F)c(Nc2ccc(I)cc2F)c1NS(=O)(=O)C1(C[C@H](O)CO)CC1`, with -3.18% (active); and `Nc1ccc(S(=O)(=O)O)c2cc(S(=O)(=O)O)cc(O)c12`, with 112% (inactive).
On the same count and under the same terms, then `COc1cc2ncnc(Nc3ccc(F)c(Cl)c3)c2cc1NC(=O)/C=C/CN1CCCCC1`, with -84.3% (active).
In the case of `COc1ccc(C(=O)N2c3ccccc3Sc3ccccc32)c(F)c1`, the growth was 22.6% (inactive).
On the same count and under the same terms, the result for `O=S1(=O)OC(c2ccc(O)c(Cl)c2)(c2ccc(O)c(Cl)c2)c2ccccc21` reads 99.5% (inactive).
Same read-out and setting: the result for `C[C@H](NC(=O)c1c(N)nn2cccnc12)c1cc2cccc(C#Cc3cnn(C)c3)c2c(=O)n1-c1ccccc1` reads 15.6% (inactive).
As to `Cc1cc(O)cc(-c2c(-c3ccnc(-c4cccnc4)c3)cnn2C)c1`, the growth is 62.1% (inactive).
The same measure, in the same setting: the result for `CN1CCN(CCOc2cc(OC3CCOCC3)c3c(Nc4c(Cl)ccc5c4OCO5)ncnc3c2)CC1` reads 99.6% (inactive).

In the next experiment the test system is LOX IMVI melanoma. The description is as above. The following applies: 10 µM unless noted.
As for `CC(C)(C)c1ccc(Cn2cc(CSc3nc4ccccc4s3)nn2)cc1`, the growth was 103% (inactive).
Turning to `CCN1CCN(Cc2ccc(Cc3ncc(F)c(-c4cc(F)c5nc(C)n(C(C)C)c5c4)n3)nc2)CC1`, the growth is -80.4% (active).
Still for that read-out and setting: then `CC(=O)NCC(=O)N1[C@@H]2CC[C@H]1c1ccc(Nc3ncc(C(F)(F)F)c(NC4CCC4)n3)cc12`, with 22% [2.5 µM] (inactive).
The same measure, in the same setting: the result for `O=C(NOCCO)c1cc(CN2OCCCC2=O)c(F)c(F)c1Nc1ccc(I)cc1F` reads 19.4% (inactive).
On the same count and under the same terms, then `CC(C)CC(=O)Nc1n[nH]c2c1CN(C(=O)C1CCN(C)CC1)C2(C)C`, with 9.19% (active).
Regarding `Cc1ccc(N)cc1CN1C(=O)c2ccccc2C1=O`, the growth is 101% (inactive).
Take `COCc1c(-c2ccc(NC(=O)Nc3cc(C(F)(F)F)ccc3F)c(F)c2)c2c(N)ncnn2c1CN1CCOCC1`: the growth is -81.7% (active).
Regarding `O=C(CNc1nc2ccccc2s1)Nc1ccc(-c2nc3ccccc3s2)cc1`, the growth is 75.8% (inactive).
Take `N#CC[C@H](C1CCCC1)n1cc(-c2ncnc3[nH]ccc23)cn1`: the growth was 55.3% (inactive).
On to `C=CC(=O)Nc1cc2c(Nc3ccc(F)c(Cl)c3)ncnc2cc1C#CC(C)(C)N1CCN(C)CC1`, for which the growth is -91.4% (active).
Still for that read-out and setting: then `CC(=O)C1=C(C)NC(SCc2nnc(-c3ccc(C)cc3)o2)=NC1c1ccc(F)cc1` (centres undefined), with 93.2% (inactive).
Same read-out and setting: the result for `CNC(=O)c1ccc(Nc2ncc(C(F)(F)F)c(NCc3nccnc3N(C)S(C)(=O)=O)n2)cc1` reads 0.319% (active).
As to `C/C=C/C=N/NC(=S)Nc1ccccc1`, the growth is 88.6% (inactive).
On the same count and under the same terms, the result for `COc1cc(N2CCC(N(C)C)CC2)ccc1Nc1ncc(Cl)c(Nc2ccccc2P(C)(C)=O)n1` reads -60.3% (active); that for `CN1CCN(CCCOc2cccc3nc(Nc4ccc(Cl)c(C(F)(F)F)c4)ccc23)CC1`, -95% (active); that for `C#Cc1cccc(Nc2ncnc3cc(OC)c(OCCCCCCC(=O)NO)cc23)c1`, -89.3% (active).
The same measure, in the same setting: then `Cc1ccc(-n2nc(C(C)(C)C)cc2NC(=O)NCc2cc(F)ccc2Oc2ccc3c(cnn3CCO)c2)cc1`, with 5.06% (active); and `Cn1ccnc1C(=O)/C=C/c1ccc(CC(=O)Nc2ccc(Br)cc2)cc1`, with 7.81% (active).
Consider `Cc1[nH]n(C(N)=S)c(=O)c1N=Nc1ccc(S(=O)(=O)Nc2ccncn2)cc1`, for which the growth was 87.4% (inactive).
Same read-out and setting: the result for `Cc1[nH]c(/C=C2\C(=O)Nc3ccc(F)cc32)c(C)c1C(=O)NC[C@H](O)CN1CCOCC1` reads 9.27% (active); that for `Cn1ncc(Cl)c1-c1cc(C(=O)N[C@H](CN)Cc2cccc(F)c2)sc1Cl`, -51.9% (active); that for `Cn1cc(-c2ncnc3ccc(-c4cnc(Cl)c(NS(C)(=O)=O)c4)cc23)c2ccccc21`, 9.88% (active).
On the same count and under the same terms, the result for `O=[N+]([O-])c1cc(Br)cc2c1[nH]c1ccc(Br)cc12` reads 38% (inactive).
Still for that read-out and setting: then `COc1ccc2c(OCc3nnc4ccc(-c5ccccc5)nn34)ccnc2c1`, with 2.5% [2.5 µM] (active).
Consider `CC(=O)O[C@]1(C)C[C@H](O)[C@]2(O)C=CO[C@H](O[C@@H]3O[C@H](CO)[C@@H](O)[C@H](O)[C@H]3O)[C@@H]21`, for which the growth was 105% (inactive).
The same measure, in the same setting: then `COc1cc2cc(NCc3ccc(F)cc3)nc(C)c2cc1OC`, with 6.57% (active); and `O=C(Nc1nc2cccc(-c3ccc(CN4CCS(=O)(=O)CC4)cc3)n2n1)C1CC1`, with 60.4% (inactive); and `N#Cc1c(-c2ccc(Cl)cc2)csc1NC(=O)Nc1cccc(C(F)(F)F)c1`, with 5.9% (active).
The same measure, in the same setting: then `O=C(c1ccc(/C=C/c2n[nH]c3ccccc23)cc1)N1CCNCC1`, with 5.66% (active).
On to `Cc1cnc(Nc2ccc(OCCN3CCCC3)cc2)nc1Nc1cccc(S(=O)(=O)NC(C)(C)C)c1`, for which the growth was -79.4% (active).
Regarding `CO[C@H]1C[C@@H]2CC[C@@H](C)[C@@](O)(O2)C(=O)C(=O)N2CCCC[C@H]2C(=O)O[C@H]([C@H](C)C[C@@H]2CC[C@@H](OCCO)[C@H](OC)C2)CC(=O)[C@H](C)/C=C(\C)[C@@H](O)[C@H](OC)C(=O)[C@H](C)C[C@H](C)\C=C/C=C/C=C/1C`, the growth was 40.3% (inactive).
With `COc1cc(F)c(F)c(Nc2ccc(I)cc2F)c1NS(=O)(=O)C1(C[C@H](O)CO)CC1`, the growth is 11.9% (inactive).
For `Nc1ccc(S(=O)(=O)O)c2cc(S(=O)(=O)O)cc(O)c12`, the growth was 90.2% (inactive).
Still for that read-out and setting: the result for `COc1cc2ncnc(Nc3ccc(F)c(Cl)c3)c2cc1NC(=O)/C=C/CN1CCCCC1` reads -90.2% (active); that for `COc1ccc(C(=O)N2c3ccccc3Sc3ccccc32)c(F)c1`, 40.3% (inactive).
With `O=S1(=O)OC(c2ccc(O)c(Cl)c2)(c2ccc(O)c(Cl)c2)c2ccccc21`, the growth is 100% (inactive).
As to `C[C@H](NC(=O)c1c(N)nn2cccnc12)c1cc2cccc(C#Cc3cnn(C)c3)c2c(=O)n1-c1ccccc1`, the growth is 7.86% (active).
On the same count and under the same terms, the result for `Cc1cc(O)cc(-c2c(-c3ccnc(-c4cccnc4)c3)cnn2C)c1` reads 61.5% (inactive); that for `CN1CCN(CCOc2cc(OC3CCOCC3)c3c(Nc4c(Cl)ccc5c4OCO5)ncnc3c2)CC1`, 15.5% (inactive).
